Unmarked numbers belong to inactive results.
Assays:
Assay in all cases: log2 ratio of Biotin-Ahx-Ub-VS probe labelling (fragment/DMSO); higher = less target engagement (more negative = stronger competition), active = hit call of the paper (q ≤ 0.05, log2 ratio ≤ -1)
Details in all cases: compound concentration: 200 uM; treatment time: 3 h
[1] = molecular target: T1, OTUD6B (UniProt Q8N6M0)
T1 sequence (whole entry): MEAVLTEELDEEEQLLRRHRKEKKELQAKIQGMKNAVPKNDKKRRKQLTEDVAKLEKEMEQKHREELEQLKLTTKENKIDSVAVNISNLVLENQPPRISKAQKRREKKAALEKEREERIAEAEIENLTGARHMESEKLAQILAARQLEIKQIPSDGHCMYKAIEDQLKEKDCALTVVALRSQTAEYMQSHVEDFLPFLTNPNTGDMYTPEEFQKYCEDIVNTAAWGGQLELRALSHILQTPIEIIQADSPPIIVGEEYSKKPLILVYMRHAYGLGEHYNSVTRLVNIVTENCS
Summary of the method: (§1)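 Fragment (200 µM) or vehicle was incubated for 3 h with triplicate HEK293T lysate samples of 495 µg, which were then treated with Biotin-Ahx-Ub-VS at 0.5 µM final for 1 h. Labelled DUBs were enriched on NeutrAvidin, digested with LysC and trypsin, and analysed by diaPASEF LC-MS/MS. Values are average log2 fragment/vehicle ratios from an unpaired t-test on global-median-normalised Spectronaut label-free quantities, using proteins with ≥2 unique peptides.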

[2] = molecular target: T2, OTUD7B (UniProt Q6GQQ9)
T2 sequence (whole entry): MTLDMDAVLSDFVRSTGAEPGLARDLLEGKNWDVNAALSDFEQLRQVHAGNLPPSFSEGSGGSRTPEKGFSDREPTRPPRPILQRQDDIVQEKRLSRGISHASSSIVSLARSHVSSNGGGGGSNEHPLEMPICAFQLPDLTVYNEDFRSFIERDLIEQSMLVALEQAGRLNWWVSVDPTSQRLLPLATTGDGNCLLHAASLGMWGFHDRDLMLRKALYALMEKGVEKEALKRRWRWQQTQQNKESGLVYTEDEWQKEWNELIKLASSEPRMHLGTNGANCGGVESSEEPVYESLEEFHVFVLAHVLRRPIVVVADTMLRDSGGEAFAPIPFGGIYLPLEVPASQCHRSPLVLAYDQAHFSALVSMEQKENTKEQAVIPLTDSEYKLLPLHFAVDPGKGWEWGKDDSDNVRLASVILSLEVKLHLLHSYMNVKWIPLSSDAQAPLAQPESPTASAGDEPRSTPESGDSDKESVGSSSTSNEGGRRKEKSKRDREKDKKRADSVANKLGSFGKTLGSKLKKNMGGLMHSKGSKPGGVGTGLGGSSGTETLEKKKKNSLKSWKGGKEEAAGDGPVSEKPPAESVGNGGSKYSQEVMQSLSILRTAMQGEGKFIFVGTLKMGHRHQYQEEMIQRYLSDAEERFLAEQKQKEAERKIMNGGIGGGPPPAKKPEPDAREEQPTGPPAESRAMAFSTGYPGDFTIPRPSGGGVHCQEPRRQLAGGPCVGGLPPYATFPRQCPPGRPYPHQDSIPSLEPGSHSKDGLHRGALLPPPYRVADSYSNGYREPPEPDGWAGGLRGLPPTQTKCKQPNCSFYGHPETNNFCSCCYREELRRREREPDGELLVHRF
Summary of the method: as §1

[3] = molecular target: PRPF8 (UniProt Q6P2Q9)
Summary of the method: as §1

[4] = molecular target: T3, PSMD7 (UniProt P51665)
T3 sequence (whole entry): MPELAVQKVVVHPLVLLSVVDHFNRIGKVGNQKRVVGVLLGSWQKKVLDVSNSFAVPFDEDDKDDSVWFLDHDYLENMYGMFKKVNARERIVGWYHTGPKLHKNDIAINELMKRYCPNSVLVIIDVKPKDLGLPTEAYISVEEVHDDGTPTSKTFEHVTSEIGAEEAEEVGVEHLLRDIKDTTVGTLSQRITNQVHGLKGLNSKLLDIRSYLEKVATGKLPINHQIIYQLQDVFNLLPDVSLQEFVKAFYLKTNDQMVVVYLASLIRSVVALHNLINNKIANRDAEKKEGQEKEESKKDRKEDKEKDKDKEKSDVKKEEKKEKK
Summary of the method: as §1

[5] = molecular target: UCHL1 (UniProt P09936)
Sequence of UCHL1 (P09936 whole entry, looked up): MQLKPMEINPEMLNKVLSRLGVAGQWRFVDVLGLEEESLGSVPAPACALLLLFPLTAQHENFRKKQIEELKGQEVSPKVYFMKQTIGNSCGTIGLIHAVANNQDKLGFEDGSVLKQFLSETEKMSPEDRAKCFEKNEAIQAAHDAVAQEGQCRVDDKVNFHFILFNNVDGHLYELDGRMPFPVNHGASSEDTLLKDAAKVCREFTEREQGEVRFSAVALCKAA
Summary of the method: as §1

[6] = molecular target: T4, UCHL3 (UniProt P15374)
T4 sequence (whole entry): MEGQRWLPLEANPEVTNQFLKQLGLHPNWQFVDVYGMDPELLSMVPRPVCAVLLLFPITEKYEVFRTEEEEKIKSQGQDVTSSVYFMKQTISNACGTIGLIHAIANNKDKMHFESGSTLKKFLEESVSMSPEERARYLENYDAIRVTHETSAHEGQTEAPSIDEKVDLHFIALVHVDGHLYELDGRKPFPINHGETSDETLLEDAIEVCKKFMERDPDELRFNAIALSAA
Summary of the method: as §1

[7] = molecular target: T5, UCHL5 (UniProt Q9Y5K5)
T5 sequence (whole entry): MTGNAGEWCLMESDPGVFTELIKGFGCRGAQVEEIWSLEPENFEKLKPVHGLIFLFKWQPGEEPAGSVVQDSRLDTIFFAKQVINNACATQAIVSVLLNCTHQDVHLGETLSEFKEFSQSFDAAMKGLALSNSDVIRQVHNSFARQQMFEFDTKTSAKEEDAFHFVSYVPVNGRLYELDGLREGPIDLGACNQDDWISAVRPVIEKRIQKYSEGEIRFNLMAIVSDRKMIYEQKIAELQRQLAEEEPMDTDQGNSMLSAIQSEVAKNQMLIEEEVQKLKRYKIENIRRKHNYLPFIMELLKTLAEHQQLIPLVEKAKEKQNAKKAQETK
Summary of the method: as §1

[8] = molecular target: USP10 (UniProt Q14694)
Sequence of USP10 (Q14694 whole entry): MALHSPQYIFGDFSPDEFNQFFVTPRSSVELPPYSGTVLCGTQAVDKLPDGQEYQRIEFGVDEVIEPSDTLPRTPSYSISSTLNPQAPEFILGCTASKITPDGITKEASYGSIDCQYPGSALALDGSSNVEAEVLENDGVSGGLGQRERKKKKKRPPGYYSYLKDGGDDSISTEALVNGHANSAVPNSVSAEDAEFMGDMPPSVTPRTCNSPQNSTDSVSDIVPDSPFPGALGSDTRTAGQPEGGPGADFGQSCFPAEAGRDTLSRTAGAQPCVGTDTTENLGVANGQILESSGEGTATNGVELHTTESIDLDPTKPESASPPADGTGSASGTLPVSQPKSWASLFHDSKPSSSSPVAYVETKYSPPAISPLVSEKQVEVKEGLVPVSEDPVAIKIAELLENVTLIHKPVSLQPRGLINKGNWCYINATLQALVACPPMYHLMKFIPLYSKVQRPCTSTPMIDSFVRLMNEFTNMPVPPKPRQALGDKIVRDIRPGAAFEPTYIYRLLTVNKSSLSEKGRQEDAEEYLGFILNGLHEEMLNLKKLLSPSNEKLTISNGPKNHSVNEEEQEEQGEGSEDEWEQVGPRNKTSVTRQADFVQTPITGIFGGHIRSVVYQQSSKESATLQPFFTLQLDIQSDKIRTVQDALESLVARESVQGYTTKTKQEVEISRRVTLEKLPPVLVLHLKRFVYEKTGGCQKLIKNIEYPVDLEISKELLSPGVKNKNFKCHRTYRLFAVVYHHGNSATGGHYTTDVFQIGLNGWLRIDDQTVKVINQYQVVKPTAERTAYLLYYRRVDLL
Summary of the method: as §1

[9] = molecular target: T6, USP15 (UniProt Q9Y4E8)
T6 sequence (whole entry): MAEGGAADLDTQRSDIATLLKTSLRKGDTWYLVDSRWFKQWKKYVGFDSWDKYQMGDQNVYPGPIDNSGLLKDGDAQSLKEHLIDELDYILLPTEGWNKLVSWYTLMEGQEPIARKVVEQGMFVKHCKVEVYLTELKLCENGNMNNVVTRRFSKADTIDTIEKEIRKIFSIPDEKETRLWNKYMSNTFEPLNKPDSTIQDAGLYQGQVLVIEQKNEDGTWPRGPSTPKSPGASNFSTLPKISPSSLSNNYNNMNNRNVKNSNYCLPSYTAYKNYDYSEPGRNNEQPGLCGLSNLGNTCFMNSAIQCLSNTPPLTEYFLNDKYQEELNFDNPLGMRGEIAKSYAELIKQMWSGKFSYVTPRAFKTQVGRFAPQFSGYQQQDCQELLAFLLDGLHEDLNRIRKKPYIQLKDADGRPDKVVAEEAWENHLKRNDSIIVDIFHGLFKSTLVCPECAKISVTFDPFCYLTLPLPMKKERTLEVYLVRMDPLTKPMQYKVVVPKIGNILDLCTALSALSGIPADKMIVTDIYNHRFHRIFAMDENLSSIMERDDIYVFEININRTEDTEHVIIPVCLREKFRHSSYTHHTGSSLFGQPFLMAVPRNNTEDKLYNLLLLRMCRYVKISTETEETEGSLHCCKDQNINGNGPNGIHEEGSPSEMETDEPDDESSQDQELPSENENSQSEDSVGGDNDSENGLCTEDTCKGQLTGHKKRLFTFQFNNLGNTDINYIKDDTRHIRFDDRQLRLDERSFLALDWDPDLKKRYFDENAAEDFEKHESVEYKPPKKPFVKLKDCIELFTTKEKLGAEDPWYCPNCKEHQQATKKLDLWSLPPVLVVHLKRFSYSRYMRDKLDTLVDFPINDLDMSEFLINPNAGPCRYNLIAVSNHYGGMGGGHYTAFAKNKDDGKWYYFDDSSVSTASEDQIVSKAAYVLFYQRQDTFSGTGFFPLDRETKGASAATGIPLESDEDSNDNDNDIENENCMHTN
Summary of the method: as §1

[10] = molecular target: USP16 (UniProt Q9Y5T5)
Sequence of USP16 (Q9Y5T5 whole entry, looked up): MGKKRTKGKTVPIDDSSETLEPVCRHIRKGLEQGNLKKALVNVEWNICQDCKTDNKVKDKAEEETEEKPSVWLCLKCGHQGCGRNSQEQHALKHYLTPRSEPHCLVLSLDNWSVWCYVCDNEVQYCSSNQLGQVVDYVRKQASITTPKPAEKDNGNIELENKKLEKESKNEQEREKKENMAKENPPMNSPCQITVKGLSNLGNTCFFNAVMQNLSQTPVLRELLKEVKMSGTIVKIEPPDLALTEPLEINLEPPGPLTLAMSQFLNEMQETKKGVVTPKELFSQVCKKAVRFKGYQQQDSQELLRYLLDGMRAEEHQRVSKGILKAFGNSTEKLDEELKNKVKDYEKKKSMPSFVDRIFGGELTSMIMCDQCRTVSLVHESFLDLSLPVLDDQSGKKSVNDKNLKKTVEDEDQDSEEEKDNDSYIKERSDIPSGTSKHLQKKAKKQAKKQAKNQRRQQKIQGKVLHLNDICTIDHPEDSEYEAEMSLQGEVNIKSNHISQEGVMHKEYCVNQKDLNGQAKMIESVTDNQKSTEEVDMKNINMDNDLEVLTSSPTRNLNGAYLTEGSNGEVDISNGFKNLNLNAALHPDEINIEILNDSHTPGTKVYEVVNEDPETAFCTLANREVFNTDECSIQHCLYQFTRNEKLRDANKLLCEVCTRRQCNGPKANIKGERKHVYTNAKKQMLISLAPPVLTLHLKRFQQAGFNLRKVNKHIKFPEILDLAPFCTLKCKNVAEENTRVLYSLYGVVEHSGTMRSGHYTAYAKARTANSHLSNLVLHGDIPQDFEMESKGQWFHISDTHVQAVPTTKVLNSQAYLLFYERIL
Summary of the method: as §1

Which “log2 ratio of Biotin-Ahx-Ub-VS probe labelling” value (from here on “log2 ratio”) [1] does the source give for `O=C(CCl)NC1CCOc2ccccc21` (stereo not given) here?
The value was -0.54.

What about the “log2 ratio” value [2] of the same compound?
Its value is -2.14 (active).

What about the “log2 ratio” value [3] of the same compound?
Its value is -0.152.

What about the “log2 ratio” value [4] of the same compound?
Its value is -0.0224.

What about the “log2 ratio” value [5] of the same compound?
The value was -1.84 (active).

What about the “log2 ratio” value [6] of the same compound?
Its value is -0.57.

What about the “log2 ratio” value [7] of the same compound?
The value was -1.08 (active).

What about the “log2 ratio” value [8] of the same compound?
The value was -0.255.

What about the “log2 ratio” value [9] of the same compound?
The value was -0.851.

And the “log2 ratio” value [10]?
Its value is -0.325.
